Bioassay records from PubChem.
Cruzain noTriton – cruzain (T. cruzi) inhibition without detergent; Potency, µM, without a hit: max response, negative = inhibition, most hits filed as inhibitors; P25779; purified cruzain, Z-FR-AMC fluorescence, no detergent; AID 1476; actives 2.3% (n = 200,000);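 also: plate controls were enzyme without inhibitor for no effect and buffer without enzyme for full effect; nearly all actives have a fitted effect of over 40% in size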
Target sequence (P25779 123-467 limits assumed): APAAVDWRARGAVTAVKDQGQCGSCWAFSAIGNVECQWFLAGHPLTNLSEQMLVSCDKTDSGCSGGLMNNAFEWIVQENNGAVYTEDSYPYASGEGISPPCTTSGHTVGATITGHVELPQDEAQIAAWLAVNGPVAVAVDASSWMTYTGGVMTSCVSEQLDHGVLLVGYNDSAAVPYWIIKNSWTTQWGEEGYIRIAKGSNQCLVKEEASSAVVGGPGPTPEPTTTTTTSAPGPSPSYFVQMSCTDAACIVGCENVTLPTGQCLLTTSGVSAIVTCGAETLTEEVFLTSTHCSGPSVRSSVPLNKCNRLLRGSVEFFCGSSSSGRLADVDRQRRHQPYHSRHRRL
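Detergent-free condition (0.00005% Triton X-100) in acetate buffer pH 5.5 with DTT. 1.5 nM enzyme and compound were pre-mixed 15 min, then 2 uM Z-FR-AMC substrate added; reaction progress from fluorescence change between first and third reads (60 s).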
Cruzain inh Det – inhibitors of Trypanosoma cruzi cruzain with detergent | P25779 | purified cruzain, Z-FR-AMC fluorescence, 0.01% Triton | Potency, µM, without a hit: max response, negative = inhibition, actives largely listed as inhibitors | actives 0.43% (n = 200,000);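 also: plate controls were neutral wells for no effect and buffer without enzyme for full effect; nearly all actives have a fitted effect of over 40% in size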
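Detergent-containing arm of a paired screen for aggregation-based inhibition: 0.01% Triton X-100 present. Cruzain at 1.5 nM cleaved 2 uM Z-FR-AMC at pH 5.5 with 5 mM DTT; AMC fluorescence gain over 60 s measured activity.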
An asterisk follows results filed as active. Most compounds without a hit are left out; they make up all but 2.5% or so of the library. Calls follow the shape of the dose curve; as a rule, active = well fitted curve in the direction sought with a large enough effect; inconclusive = small, poorly fitted or top-dose-only effect, or another doubt; inactive = no such curve, though single readings can be large; an effect the other way counts as inactive or inconclusive. Potency is read from the fitted curve at half-maximal effect.

For O=C(Nc1cccc(Cl)c1Cl)c1ccc2c(c1)N(Cc1cccc(Cl)c1)C(=O)c1ccccc1S2(=O)=O the results were Cruzain noTriton 4µM* and Cruzain inh Det 8%.
CNc1oc(-c2ccccc2Cl)nc1P(=O)(c1ccccc1)c1ccccc1 was read as Cruzain noTriton inconclusive and Cruzain inh Det -25%.
`Cc1ccc(Nc2nc3ccccc3s2)cc1` gave Cruzain noTriton 8% and Cruzain inh Det -10%.
For CCc1ccccc1NC(=O)c1oc(=O)c2ccccc2c1-c1ccccc1 the results were Cruzain noTriton -4% and Cruzain inh Det -4%.
Screening Cc1ccc(CN2CCSc3ccc(C(=O)Nc4ccc(C)cc4)cc32)cc1 returned Cruzain noTriton 10µM* and Cruzain inh Det 0%.
`COc1cccc(/C=C/c2nc(C#N)c(NCCN(C)C)o2)c1` gave Cruzain noTriton 20µM* and Cruzain inh Det 25µM*.
`Cc1ccccc1Cn1c(Oc2ccccc2F)nc2c1c(=O)n(C)c(=O)n2C` gave Cruzain noTriton 1% and Cruzain inh Det 3%.
`Cc1ccc(C)c(NC(=O)/C(C#N)=C/c2cn(CC(=O)NCc3ccco3)c3ccccc23)c1` gave Cruzain noTriton 7.9µM* and Cruzain inh Det 11%.
Screening Cc1sc(NC(=O)Cc2ccc3c(c2)OCO3)nc1-c1ccc2c(c1)CCN2C(=O)c1ccc(F)cc1 returned Cruzain noTriton 6.3µM* and Cruzain inh Det -4%.
`O=C(CN1C(=O)C2CCCN2c2ncc(Cl)cc21)NCc1ccc2c(c1)OCO2` (centres undefined) gave Cruzain noTriton 25µM* and Cruzain inh Det 3%.
Screening Cc1ccc(NC(=O)C2CCCN(c3ncnc4onc(C)c34)C2)c(Cl)c1 (centres undefined) returned Cruzain noTriton -11% and Cruzain inh Det 0%.
For Cc1nc2cc(C(=O)OCC(=O)Nc3cccc(Cl)c3)ccc2n1-c1ccccc1 the results were Cruzain noTriton 25µM* and Cruzain inh Det -7%.
For COC(=O)c1ccc(NC(=O)COc2ccc(C3C(C#N)=C(N)Oc4c3ccc3ccccc43)cc2OC)cc1 (centres undefined) the results were Cruzain noTriton 7.9µM* and Cruzain inh Det 2%.
O=C(NC1CCCC1)c1ccc2c(c1)N(Cc1ccccc1)C(=O)c1ccccc1S2 was read as Cruzain noTriton inconclusive and Cruzain inh Det 1%.
O=C1C2=C(Nc3ccccc3SC2c2c(F)cccc2Cl)c2ccccc21 (centres undefined) was read as Cruzain noTriton -14% and Cruzain inh Det -4%.
Screening COCCCNc1nc(NCc2ccc(C)cc2)c2cnn(C)c2n1 returned Cruzain noTriton -1% and Cruzain inh Det -3%.
For CCOc1ccc(-c2cc(C(=O)Nc3ccc(NC(C)=O)cc3)no2)cc1 the results were Cruzain noTriton -4% and Cruzain inh Det -1%.
For C=C(CCC12O[C@H](C(=O)O)[C@@](O)(C(=O)O)[C@](C(=O)O)(O1)[C@H](OC(=O)/C=C/[C@@H](C)C[C@@H](C)CC)[C@H]2O)[C@@H](OC(C)=O)[C@H](C)Cc1ccccc1 the results were Cruzain noTriton 26% and Cruzain inh Det -8%.
Cc1ccc(/C=C(\C#N)C(=O)Nc2cccc(Cl)c2)o1 was read as Cruzain noTriton 10µM* and Cruzain inh Det 0%.
`CCOC(=O)c1sc(-c2ccccc2)cc1N` gave Cruzain noTriton -8% and Cruzain inh Det -12%.
Screening CC(C)(C)C1CCc2onc(C(=O)Nc3cccc(O)c3)c2C1 (centres undefined) returned Cruzain noTriton 5% and Cruzain inh Det 0%.
COc1ccc2sc(N(Cc3cccnc3)C(=O)c3ccc4c(c3)OCCO4)nc2c1 was read as Cruzain noTriton -16% and Cruzain inh Det 2%.
For Cc1cccc(N2CCN(S(=O)(=O)c3ccc(-c4cnc(C5CC5)o4)cc3)CC2)c1C the results were Cruzain noTriton inconclusive and Cruzain inh Det -1%.
`CCCCCCc1cc2cc(S(=O)(=O)c3ccc(F)cc3)c(=O)oc2cc1O` gave Cruzain noTriton 25µM* and Cruzain inh Det -7%.
Screening CCc1ccc(Oc2coc3cc(OCC(=O)Nc4cc(C)ccc4C)ccc3c2=O)cc1 returned Cruzain noTriton 25µM* and Cruzain inh Det 2%.
Screening CC(C)=CCC/C(C)=C/C=O returned Cruzain noTriton 0% and Cruzain inh Det 6%.
`O=C(Nc1ccc(F)cc1)c1sc2cc(C(F)(F)F)cnc2c1-c1cccs1` gave Cruzain noTriton 25µM* and Cruzain inh Det 0%.
For O=S(=O)(c1ccccc1)c1nc(-c2ccco2)oc1NCc1ccccc1 the results were Cruzain noTriton 25µM* and Cruzain inh Det 22µM*.
`COc1ccc(-c2csc(NC(=O)c3ccccc3NS(=O)(=O)c3ccc(C)cc3)n2)cc1` gave Cruzain noTriton inconclusive and Cruzain inh Det -14%.
Screening O=C(CN1CCN(Cc2ccc(F)cc2Cl)S1(=O)=O)Nc1ccc(F)cc1 returned Cruzain noTriton 7% and Cruzain inh Det -6%.
Screening O=C(Nc1nc2ccccc2s1)c1cc(-c2ccco2)nc2ccccc12 returned Cruzain noTriton -26% and Cruzain inh Det -12%.
`Cc1ccc(NS(=O)(=O)c2cccc(C(=O)O)c2)c(C)c1` gave Cruzain noTriton 1% and Cruzain inh Det 2%.
`C[C@@H](C(=O)Nc1ccc2ccccc2c1)[C@H]1C[C@]1(C)[C@H](NS(=O)(=O)c1ccc2ccccc2c1)c1ccccc1` gave Cruzain noTriton 10µM* and Cruzain inh Det 2%.
Screening O=C(CN1CCN(Cc2ccc(F)cc2)C1=O)NCc1ccccc1 returned Cruzain noTriton -1% and Cruzain inh Det 1%.
Screening COc1ccc(/C=N/Nc2nnc(-c3ncc[nH]3)c3ccccc23)cc1 returned Cruzain noTriton 2% and Cruzain inh Det -6%.
For C=CC(=O)CC the results were Cruzain noTriton 3% and Cruzain inh Det 2%.
`COc1ccccc1CNc1ccnc(-c2ccoc2)n1` gave Cruzain noTriton -2% and Cruzain inh Det -2%.
`COC(=O)c1c(NC(=O)c2ccc(Br)s2)sc2c1CCC2` gave Cruzain noTriton 10µM* and Cruzain inh Det -6%.
Cc1oc(C)c2c(=O)cc(-c3ccc4c(c3)OCO4)cc(OC(=O)c3ccccc3Br)c12 was read as Cruzain noTriton 16µM* and Cruzain inh Det -9%.
Screening CCOc1ccccc1NC(=O)Cn1c(=O)n(Cc2ccco2)c(=O)c2cccnc21 returned Cruzain noTriton -4% and Cruzain inh Det 0%.
CC(C)CNS(=O)(=O)c1cc(C(=O)OCC(=O)c2ccc3c(c2)OCCO3)c(Cl)cc1Cl was read as Cruzain noTriton inconclusive and Cruzain inh Det -2%.
C[C@H](O)CON1C(=O)c2ccccc2C1=O was read as Cruzain noTriton -3% and Cruzain inh Det 2%.
`CC(=O)c1ccc(NC(=O)c2nc(-c3ccccc3)n(-c3ccc(C)cc3)n2)cc1` gave Cruzain noTriton 8% and Cruzain inh Det -5%.
Screening COc1ccc(C2c3c(n(C)c4ccccc34)C(=O)N2CC(=O)Nc2cccc(Cl)c2C)cc1 (centres undefined) returned Cruzain noTriton inconclusive and Cruzain inh Det -6%.
